For 20 compounds, inhibition results are on record in PubChem BioAssay AID1671202 (University of Kansas High Throughput Screening Laboratory, 2021).

“And” between values parts separate entries of the source, which are not always exact repeats. Identical values can stand only once. The campaign covered roughly 190,000 compounds. About 6,900 (3.6%) were called active. The entries come from a sample that favours actives as a whole. Unmarked numbers belong to inactive results. Cut-off read from the data, not from the text of the source: active = inhibition above about 50%; inactive = the rest.

What is called inhibition is the relative decrease from the control value, in per cent.

Chain of Huntingtin (Homo sapiens) (P42858 whole entry, looked up, stated change not applied): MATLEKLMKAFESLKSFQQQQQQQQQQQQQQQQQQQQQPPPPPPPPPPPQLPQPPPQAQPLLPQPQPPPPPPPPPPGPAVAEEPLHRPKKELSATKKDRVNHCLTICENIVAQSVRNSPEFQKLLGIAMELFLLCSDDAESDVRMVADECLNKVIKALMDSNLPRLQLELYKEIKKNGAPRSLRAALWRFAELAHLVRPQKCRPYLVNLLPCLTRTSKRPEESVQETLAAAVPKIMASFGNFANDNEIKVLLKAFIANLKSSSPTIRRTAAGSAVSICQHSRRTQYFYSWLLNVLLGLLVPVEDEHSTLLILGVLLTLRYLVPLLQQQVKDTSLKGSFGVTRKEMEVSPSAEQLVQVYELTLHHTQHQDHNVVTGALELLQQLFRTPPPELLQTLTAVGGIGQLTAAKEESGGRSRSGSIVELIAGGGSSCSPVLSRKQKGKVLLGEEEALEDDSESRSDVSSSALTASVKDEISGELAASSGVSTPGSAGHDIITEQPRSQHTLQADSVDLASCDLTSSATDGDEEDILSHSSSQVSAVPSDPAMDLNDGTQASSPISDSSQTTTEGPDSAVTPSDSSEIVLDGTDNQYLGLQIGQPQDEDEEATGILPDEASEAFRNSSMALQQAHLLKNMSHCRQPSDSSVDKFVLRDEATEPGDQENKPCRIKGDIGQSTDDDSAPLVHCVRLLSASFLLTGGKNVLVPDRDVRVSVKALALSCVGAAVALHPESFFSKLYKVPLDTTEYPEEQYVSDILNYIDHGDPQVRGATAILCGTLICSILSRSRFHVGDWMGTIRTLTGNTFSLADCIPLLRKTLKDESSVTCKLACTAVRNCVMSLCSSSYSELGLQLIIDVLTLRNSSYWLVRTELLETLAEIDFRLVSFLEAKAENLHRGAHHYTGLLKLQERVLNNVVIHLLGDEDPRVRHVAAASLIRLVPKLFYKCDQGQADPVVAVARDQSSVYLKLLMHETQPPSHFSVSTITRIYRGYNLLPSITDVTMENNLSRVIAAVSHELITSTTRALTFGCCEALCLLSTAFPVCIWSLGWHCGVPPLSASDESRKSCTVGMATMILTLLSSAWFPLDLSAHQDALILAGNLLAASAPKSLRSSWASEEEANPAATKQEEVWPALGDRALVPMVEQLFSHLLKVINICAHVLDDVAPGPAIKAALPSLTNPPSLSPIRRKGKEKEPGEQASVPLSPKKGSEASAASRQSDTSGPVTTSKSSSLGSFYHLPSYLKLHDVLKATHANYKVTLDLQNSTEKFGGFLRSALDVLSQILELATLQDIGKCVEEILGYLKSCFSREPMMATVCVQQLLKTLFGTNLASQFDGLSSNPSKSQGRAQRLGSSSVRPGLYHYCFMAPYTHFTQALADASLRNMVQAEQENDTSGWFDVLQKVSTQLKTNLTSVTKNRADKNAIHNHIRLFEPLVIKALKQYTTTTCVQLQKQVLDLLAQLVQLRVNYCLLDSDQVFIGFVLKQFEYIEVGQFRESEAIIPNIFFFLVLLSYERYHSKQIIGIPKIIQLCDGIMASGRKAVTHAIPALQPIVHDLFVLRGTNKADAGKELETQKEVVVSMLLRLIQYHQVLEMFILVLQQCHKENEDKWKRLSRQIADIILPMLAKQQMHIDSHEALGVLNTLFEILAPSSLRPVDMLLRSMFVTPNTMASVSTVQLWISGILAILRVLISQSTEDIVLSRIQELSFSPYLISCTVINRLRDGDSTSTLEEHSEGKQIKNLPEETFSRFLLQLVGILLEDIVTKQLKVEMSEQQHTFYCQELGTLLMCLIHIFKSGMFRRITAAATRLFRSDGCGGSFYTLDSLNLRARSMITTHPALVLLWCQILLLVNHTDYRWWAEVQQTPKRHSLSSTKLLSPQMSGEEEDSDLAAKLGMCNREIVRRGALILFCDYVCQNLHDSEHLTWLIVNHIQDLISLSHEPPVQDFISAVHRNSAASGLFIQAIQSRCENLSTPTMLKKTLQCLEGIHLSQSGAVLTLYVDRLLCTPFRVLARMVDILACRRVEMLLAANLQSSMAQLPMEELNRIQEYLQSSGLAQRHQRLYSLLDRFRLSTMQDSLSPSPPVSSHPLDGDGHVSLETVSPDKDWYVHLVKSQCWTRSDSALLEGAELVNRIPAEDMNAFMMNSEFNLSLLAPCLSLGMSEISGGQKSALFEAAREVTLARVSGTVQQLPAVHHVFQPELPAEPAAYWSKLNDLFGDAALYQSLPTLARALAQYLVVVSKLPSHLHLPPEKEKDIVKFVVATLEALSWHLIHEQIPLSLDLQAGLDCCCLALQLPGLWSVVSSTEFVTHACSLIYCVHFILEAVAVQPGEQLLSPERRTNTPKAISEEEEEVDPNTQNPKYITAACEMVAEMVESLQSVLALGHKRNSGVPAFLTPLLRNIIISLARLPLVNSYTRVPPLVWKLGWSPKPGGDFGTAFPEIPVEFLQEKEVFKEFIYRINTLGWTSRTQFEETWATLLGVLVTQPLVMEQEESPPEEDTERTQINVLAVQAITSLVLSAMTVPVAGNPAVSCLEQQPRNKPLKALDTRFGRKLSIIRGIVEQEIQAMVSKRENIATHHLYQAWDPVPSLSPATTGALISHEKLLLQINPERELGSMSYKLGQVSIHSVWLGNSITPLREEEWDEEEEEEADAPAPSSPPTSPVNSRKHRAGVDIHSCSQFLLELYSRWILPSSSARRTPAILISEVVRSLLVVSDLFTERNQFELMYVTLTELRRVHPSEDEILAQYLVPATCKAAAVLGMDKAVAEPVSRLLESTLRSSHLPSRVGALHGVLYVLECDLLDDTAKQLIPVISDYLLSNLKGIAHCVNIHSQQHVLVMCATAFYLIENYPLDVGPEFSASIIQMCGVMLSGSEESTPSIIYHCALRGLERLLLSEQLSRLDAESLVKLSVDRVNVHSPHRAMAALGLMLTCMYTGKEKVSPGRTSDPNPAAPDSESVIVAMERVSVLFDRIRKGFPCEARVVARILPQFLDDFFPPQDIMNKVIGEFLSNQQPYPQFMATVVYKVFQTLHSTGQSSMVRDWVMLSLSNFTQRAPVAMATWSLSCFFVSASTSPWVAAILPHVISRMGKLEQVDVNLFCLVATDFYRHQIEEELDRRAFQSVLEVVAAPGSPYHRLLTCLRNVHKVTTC

The test addresses Huntingtin (Homo sapiens) (UniProt P42858). The experiment in a line: mutant huntingtin-calmodulin interaction inhibitors – biochemical, AlphaScreen, primary screen (AID 1671202).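 Note: 0% = both proteins with DMSO and 100% = one protein alone.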 The settings on record: AlphaScreen His-mHTT/GST-CaM binding, luminescence; at 15 µM; stronger effect = higher value. In general terms: Bead proximity is the source of the signal in Alpha formats.
On to `O=c1cccc2n1CC1CC2CN(Cc2cc(Cl)ccc2O)C1` (stereo not given), for which the inhibition was 3.2%.
In the case of `CC(=O)c1ccc(OC(NC(=O)Cc2ccccc2)C(Cl)(Cl)Cl)cc1` (stereo not given), the inhibition was 50% (active).
As to `O=[N+]([O-])c1cccc(C(Cl)Cl)c1`, the inhibition is -5.2%.
The value for `CC(C)CCNC(=O)CN1C(=O)C(C)N=C(c2ccccc2)c2ccccc21` (stereo not given) was 5%; that for `Nc1ccc(Cc2ccc(N)c(Cl)c2)cc1Cl` was 14.7%; that for `CCN(CC)CC#CCOc1ccccc1` was -4.9%.
The value for `CCCCS(=O)(=O)N1CCC2(C1)C(=O)N(C)c1ccc(OC)cc12` (stereo not given) was 12.5%; that for `CC(C)CCn1c(=O)c(C(=O)Nc2ccccn2)c(O)c2ccccc21` was -1%.
The value for `O=C(Cc1c[nH]c2ccccc12)N1CCCN(C2CCN(Cc3ccc(F)cc3)C2=O)CC1` (stereo not given) was 44.9%.
`COc1ccc(CCC(=O)N2CCC3(C2)C(=O)N(C)c2ccc(OC)cc23)cc1` (stereo not given): the inhibition is 6.74%.
The value for `CN1CCN(c2nnc(C(F)(F)F)s2)CC1` was -5%; that for `COC(=O)c1ccc2[se]c(CC3CCCCC3)c(I)c2c1` was -13.6%.
Next, `CC(C)(CNc1ccc([N+](=O)[O-])c2cccnc12)CNS(=O)(=O)c1ccc(Cl)cc1`: 54% (active).
In the case of `CCN(CC)CCNc1ccc([N+](=O)[O-])c2cccnc12`, the inhibition is -2.5% and 9%.
Next, `O=[N+]([O-])c1ccc(NCCNc2ccc([N+](=O)[O-])c3cccnc23)cc1`: 1.26%; `CCOC(=O)c1ccc(NC(=O)c2cccn(Cc3ccc(C(F)(F)F)cc3)c2=O)cc1`: 83.3% (active); `Cc1csc(NC(=O)c2cccn(Cc3cccc([N+](=O)[O-])c3)c2=O)n1`: -9.9%.
The value for `Nc1ccc(-c2ccc(N)c(N)c2)cc1N` was 92.1% (active); that for `CCCn1c(=O)cc(C)c2ccc(OCC(=O)N3CCN(C)CC3)cc21` was -3.5%.
The value for `CC(C)c1cc(=O)n2c(n1)SCC2CC(=O)N1CC2CC(C1)c1cccc(=O)n1C2` (stereo not given) was -1.2%.
